# According to PubChem BioAssay AID743445 (Broad Institute, 2014):
# Screen size: about 310,000 compounds; about 1,700 (0.55%) were called active. No stated cut-off is given here; in the data, active means inhibition above about 50%; inactive means the rest. The sample as a whole holds a higher share of actives than the screen did.
# Target: Histone-lysine N-methyltransferase NSD2 (Homo sapiens) (UniProt O96028)
# Test: blockers of NSD2 lysine methylation activity – biochemical, AlphaScreen, single concentration, set 2, primary screen (AID 743445)
# Details: NSD2 peptide methylation, 120 min, at 12.5 µM, active compounds read high
# Histone-lysine N-methyltransferase NSD2 (Homo sapiens), sequence (O96028 whole entry, looked up): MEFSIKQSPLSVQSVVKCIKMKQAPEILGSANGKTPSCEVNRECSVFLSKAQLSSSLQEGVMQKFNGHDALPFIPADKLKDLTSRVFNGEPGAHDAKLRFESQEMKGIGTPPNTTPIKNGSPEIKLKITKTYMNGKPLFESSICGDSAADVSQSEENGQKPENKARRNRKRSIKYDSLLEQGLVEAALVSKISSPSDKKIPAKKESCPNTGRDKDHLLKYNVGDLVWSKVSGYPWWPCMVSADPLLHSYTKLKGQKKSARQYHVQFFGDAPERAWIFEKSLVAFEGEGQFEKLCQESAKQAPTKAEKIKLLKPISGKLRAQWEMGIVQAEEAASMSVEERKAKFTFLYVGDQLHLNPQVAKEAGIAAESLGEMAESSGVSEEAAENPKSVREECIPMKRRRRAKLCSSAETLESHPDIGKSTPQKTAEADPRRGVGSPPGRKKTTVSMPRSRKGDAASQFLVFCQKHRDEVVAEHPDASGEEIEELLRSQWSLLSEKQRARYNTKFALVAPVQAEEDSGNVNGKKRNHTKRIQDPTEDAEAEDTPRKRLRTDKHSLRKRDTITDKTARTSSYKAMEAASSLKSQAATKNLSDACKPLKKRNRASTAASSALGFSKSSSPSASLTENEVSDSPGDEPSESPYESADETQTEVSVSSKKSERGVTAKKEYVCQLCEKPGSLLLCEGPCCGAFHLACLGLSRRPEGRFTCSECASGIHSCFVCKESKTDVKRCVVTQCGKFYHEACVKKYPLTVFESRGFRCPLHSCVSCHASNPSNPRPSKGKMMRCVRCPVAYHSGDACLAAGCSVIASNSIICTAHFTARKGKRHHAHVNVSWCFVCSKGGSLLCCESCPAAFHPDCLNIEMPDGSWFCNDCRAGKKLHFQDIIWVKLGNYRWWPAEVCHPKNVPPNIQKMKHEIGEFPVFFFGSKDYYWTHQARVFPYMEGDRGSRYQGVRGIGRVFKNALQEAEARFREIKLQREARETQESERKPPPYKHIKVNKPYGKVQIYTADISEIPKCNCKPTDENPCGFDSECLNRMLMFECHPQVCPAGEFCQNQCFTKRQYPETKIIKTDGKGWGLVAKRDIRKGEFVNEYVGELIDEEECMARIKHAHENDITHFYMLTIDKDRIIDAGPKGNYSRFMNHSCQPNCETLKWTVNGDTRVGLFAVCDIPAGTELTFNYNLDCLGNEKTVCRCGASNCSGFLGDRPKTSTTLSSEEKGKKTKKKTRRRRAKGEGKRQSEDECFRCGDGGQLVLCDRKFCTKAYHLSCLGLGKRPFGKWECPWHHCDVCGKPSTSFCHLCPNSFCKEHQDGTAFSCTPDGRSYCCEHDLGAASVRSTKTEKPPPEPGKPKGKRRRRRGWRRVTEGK
row,SMILES,inhibition
1,CO[C@H]([C@H](C)/C=C/N(C)C=O)[C@@H](C)C(=O)CC[C@H](C)[C@H](O)[C@H](C)[C@H]1OC(=O)/C=C/C(C)=C/[C@H](O)[C@H](OC)C[C@@H]2C=CC[C@@H](C[C@H](OC)[C@@]3(CO3)[C@@H](OC)C[C@@H](OC)[C@@H]1C)O2,-2.92% (inactive)
2,O=C1NC(=O)C(Cc2ccccc2)C(=O)N1,-1.35% (inactive)
3,O=C1NC(=O)N(c2ccc(F)cc2)C(=O)/C1=C/c1ccc2c(c1)CCCN2Cc1ccccc1,16.6% (inactive)
4,CC(=CCOc1ccc2ccc(=O)oc2c1)C1=CC(=O)C(C)(C)O1,0.448% (inactive)
5,Cc1cc(/C=C2/C(=O)NC(=O)N(Cc3ccco3)C2=O)c(C)n1-c1ccc(C(=O)O)cc1,36.8% (inactive)
6,Cc1cc(N2C(=O)C3CCCN3C2c2ccc(Cl)c(Cl)c2)no1 (stereo not given),84.4% (active)
7,COc1ccc(CN2C(=O)NC(=O)/C(=C\c3ccc(OC)c(OC)c3OC)C2=O)cc1,1.88% (inactive)
8,CC12CCC(O)CC1CCC1C2CCC2(C)C(C(=O)CC(O)C(F)(F)F)CCC12 (stereo not given),-0.54% (inactive)
9,C[C@]12CCCCC1=CC(=O)C1C2CC[C@@]2(C)C1C[C@@H](F)[C@@H]2O (stereo not given in full),-1.58% (inactive)
10,Cc1ccccc1N1C(=O)NC(=O)/C(=C\c2cc(C)n(C)c2C)C1=O,5.19% (inactive)
11,c1cc2c(c(NC3=NCCCS3)c1)CCCC2,8.89% (inactive)
12,COc1cccc(N2C(=O)NC(=O)/C(=C\c3cn(C)c4ccccc34)C2=O)c1,1.25% (inactive)
13,O=C1NC(=O)N(c2ccccc2)C(=O)/C1=C/c1ccc([N+](=O)[O-])s1,73.4% (active)
14,O=C(c1ccccc1)C(O)(CN1CCCCC1)c1ccccc1 (stereo not given),1.13% (inactive)
15,O=c1c2ccccc2[nH]c(=S)n1-c1cccc(Cl)c1,-7.59% (inactive)
16,COc1cccc(N2C(=O)NC(=O)/C(=C\c3ccc([N+](=O)[O-])s3)C2=O)c1,59% (active)
17,CCN1C(=O)NC(=O)C2(CCCC2)C1=O,27.8% (inactive)
18,O=P(OC1=CCCCC1)(c1ccccc1)c1ccccc1,1.12% (inactive)
19,COc1ccc(C2C=C(C)Oc3c2c(=O)oc2ccccc32)cc1OC (stereo not given),1.06% (inactive)
20,CCC(C)(O)C(=O)OC1C(=O)OC2CC3C(C)=CC(=O)C(O)C3(C)C3C4(O)OCC23C1C(C)C4O (stereo not given),-0.572% (inactive)
21,O=C1NC(=O)C(CCOc2ccccc2)(CCc2ccccc2)C(=O)N1,1.16% (inactive)
22,O=c1c2ccccc2nc(CBr)n1-c1ccc(Cl)cc1,-1.22% (inactive)
23,CC(=O)OC1C2(CC3N4C(=O)C5(CO)SSC4(CC31O)C(=O)N5C)OC(C)C(C)(C)C2=O (stereo not given),133% (active)
24,CC(=O)C1(O)CCC2C3CCC4=C(Cl)C(=O)CCC4(C)C3CCC21C (stereo not given),-5.24% (inactive)
25,Cc1c(C(=O)O)cccc1-n1c(C)cc(/C=C2\C(=O)NC(=O)N(c3ccc4c(c3)OCO4)C2=O)c1C,65.9% (active)
